# In the library only some 7.3% were active in any assay of this set; here they are far more common.
# Rab9 prom act: activators of Rab9 promoter | Huh7 Rab9 promoter-luciferase reporter, luminescence, 24 h | Potency, µM (highest dose often 9.22 µM), most hits filed as activators | 320,000 compounds, 2.8% hits | AID 485297; further: nearly all actives have a fitted effect of over 60% in size
#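 Huh7 cells stably carrying a Rab9 promoter-luciferase reporter, 1500 cells per well in OP-MEM I with 10% FBS, treated with compound 24 hours at 37C. Luciferase activity read by luminescence after 10 minutes with Amplite reagent.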
# ELG1 genotoxic: inducers of genotoxicity in HEK293T ELG1-luciferase cells. HEK293T ELG1-luciferase reporter, luminescence, 16 h. Potency, µM (top dose mostly 46 µM), actives largely listed as activators. 330,000 compounds, 1.3% hits. AID 504466; further: nearly all actives have a fitted effect of over 60% in size
#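 16 hr compound incubation (37 °C, 5% CO2) of HEK293T cells carrying luciferase-tagged ELG1; luciferase then measured by ONE-Glo luminescence after 30 min at RT.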
# FLuc counter: counter-screen for miR-21 project: firefly luciferase inhibitors or activators; Potency, µM (titrated, usually from 57.5 µM), most hits filed as inhibitors; purified FLuc, Km substrates, luminescence inhibition; AID 588342; P08659; 360,000 compounds, 6.9% hits; further: nearly all actives have a fitted effect of over 55% in size
# Target sequence (P08659 whole entry, looked up): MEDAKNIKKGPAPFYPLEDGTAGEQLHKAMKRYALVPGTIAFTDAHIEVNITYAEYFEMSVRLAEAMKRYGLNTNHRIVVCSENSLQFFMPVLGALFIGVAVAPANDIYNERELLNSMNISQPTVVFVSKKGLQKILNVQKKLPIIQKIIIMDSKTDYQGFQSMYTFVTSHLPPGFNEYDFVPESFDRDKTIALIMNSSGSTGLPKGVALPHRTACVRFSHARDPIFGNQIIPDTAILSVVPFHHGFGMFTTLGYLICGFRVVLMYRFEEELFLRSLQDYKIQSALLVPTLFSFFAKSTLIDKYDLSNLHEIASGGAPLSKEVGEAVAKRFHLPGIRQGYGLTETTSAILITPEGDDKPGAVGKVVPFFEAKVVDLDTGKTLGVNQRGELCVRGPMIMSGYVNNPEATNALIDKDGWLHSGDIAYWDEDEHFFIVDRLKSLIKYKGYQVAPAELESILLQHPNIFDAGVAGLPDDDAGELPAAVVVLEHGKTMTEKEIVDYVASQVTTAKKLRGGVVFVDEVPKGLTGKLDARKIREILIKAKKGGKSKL
#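 Purified P. pyralis luciferase, 10 nM final, with Km-level 10 uM D-luciferin and 10 uM ATP in 50 mM Tris acetate pH 7.5, 10 mM Mg acetate, 0.01% Tween-20, 0.05% BSA; 6-point qHTS titration about 60 µM downward; luminescence read.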
# NPC1 prom act: NPC1 promoter activation. Huh7 NPC1 promoter luciferase reporter, 24 h. Potency, µM (series often up to 9.22 µM), most hits filed as activators. 320,000 compounds, 2.4% hits. AID 485313; further: nearly all actives have a fitted effect of over 60% in size
#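 Huh7 reporter cells (NPC1 promoter driving luciferase) are dosed with compound for 24 h at 37 °C, 5% CO2; luciferase detection reagent is then added and luminescence measured after 10 min at ambient temperature.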
# Luc counter: blocks Kinase-Glo luciferase, a counter-screen artifact; Kinase-Glo luciferase, ATP luminescence, 8 min; Q27757; 200,000 compounds, 0.28% hits; Potency, µM (titrated, usually from 38.3 µM), actives largely listed as inhibitors; further: nearly all actives have a fitted effect of over 60% in size
#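 Luminescence was the read-out, taken after 8-minute incubation at ambient temperature. Luciferase turned over luciferin with 10 uM ATP in imidazole pH 7.2 buffer containing KCl, MgCl2, Tween 20 and BSA.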
# SMN2 splice up: SMN2 splice variant enhancement; HEK293 SMN2-luciferase splicing reporter, luminescence, 30-36 h; Potency, µM (top dose mostly 46.1 µM), most hits filed as activators; 210,000 compounds, 2.8% hits; AID 1458; further: nearly all actives have a fitted effect of over 55% in size
#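 qHTS luciferase splicing reporter: luminescence rises when SMN2 exon 7 is included in transfected HEK293 cells. Compound exposure lasted 30-36 h at 37C, with 4.5 mM final sodium butyrate as control, followed by a ONE-Glo read.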
# A number is an active result; n = inactive; u = inconclusive; x = no result given; [ ] = remark or other dose. The call rests on the fitted dose curve; in most records, active means well fitted curve in the direction sought with a large enough effect; inconclusive means small, poorly fitted or top-dose-only effect, or another doubt; inactive means no such curve, though single readings can be large; an effect the other way counts as inactive or inconclusive.
SMILES,Rab9 prom act,ELG1 genotoxic,FLuc counter,NPC1 prom act,Luc counter,SMN2 splice up
Cc1ccc(NC(=O)Nc2nc3c(s2)CCCCCC3)cc1C,x,x,n,x,x,x
CCOC(=O)C(=CNc1ccc(C(F)(F)F)cc1Cl)C(=O)OCC,n,n,13.5µM,n,x,x
Cc1ccc2c(c1)c1c3n2CCN(C(=O)c2ccc(C(F)(F)F)cc2)C3CCC1 (stereo not drawn),x,x,n,x,x,n
Cc1ccc(-c2nnc(SCC(=O)Nc3ccccc3F)o2)cc1,u,0.16µM,u,u,n,n
Cc1ccc(NC(=O)c2cncc(Br)c2)cc1S(=O)(=O)N(C)C,u,u,9.53µM,u,n,11.2µM
COc1ccccc1Oc1ccc(N/C=C/C(=O)c2ccc(C)o2)cc1,u,n,7.6µM,u,n,n
CCOC(=O)C1CCCN(C(=O)/C=C/c2ccc(Cl)cc2)C1 (stereo not drawn),n,n,n,n,n,n
CCC(=O)Nc1nc2ccc3sc(C)nc3c2s1,u,u,6.7µM,u,n,n
Cc1ccc(CNC(=O)c2cc(-c3ccc(C)cc3)nc3n[nH]c(-c4cccc([N+](=O)[O-])c4)c23)cc1,x,x,n,x,x,x
CC(=O)Nc1ccc(-c2cc3ccccc3o2)cc1,3.2µM,u,3µM,2.2µM,n,11µM
O=C(O)c1ccc(-c2nnc(-c3ccc([N+](=O)[O-])cc3)o2)cc1,n,n,n,n,x,x
CC(=O)NNc1nc2ccccc2s1,n,n,n,n,n,n
COc1ccc(NC(=O)c2cc(C3CC3)nc3c2c(C)nn3-c2ccc(C)cc2)cc1OC,x,x,n,x,x,x
CCc1ccccc1NC(=O)Cn1nnc(C(=O)Nc2ccc(OC)c(OC)c2)c1N,x,x,n,x,x,x
COc1ccc(NC(=O)c2c(F)c(F)c(F)c(F)c2F)cc1Cl,n,n,n[2.3 µM],n,n,u
O=C(CCCc1ccccc1)NC1CC(=O)N(c2ccc(F)cc2)C1 (stereo not drawn),x,x,n,x,x,x
COC(=O)C1=C(C)NC(C)=C(C(=O)OCCNCc2ccccc2)C1c1cccc([N+](=O)[O-])c1 (stereo not drawn),x,x,x,x,n,x
CC(=O)NCCc1cc2ccc(C)c(C)c2[nH]c1=O,n,n,n,n,n,u
O=C(COc1ccccc1Cl)N1CCc2ccccc2C1,n,n,u,n,x,x
Cc1ccc(Cl)c2sc(NC(=O)C3=COCCO3)nc12,n,u,19µM,n,x,x
CC1CCN(c2ccc(-c3cccc(NS(=O)(=O)c4ccc(Cl)s4)c3)nn2)CC1,x,x,0.85µM,x,x,x
CCCCCn1c(=O)[nH]c2cc(C(=O)N3CCN(c4cc(Cl)ccc4C)CC3)ccc2c1=O,x,x,n,x,x,n
O=C(N/N=C/c1cccc(C(F)(F)F)c1)c1ccc(O)cc1,n,n,17µM,n,n,n
CCOc1ccc(C(=O)Nc2ccc3oc(-c4ccc(C)cc4C)nc3c2)cc1Br,x,x,n,x,x,n
CCOC(=O)c1ccc2nc(NC(C)=O)sc2c1,2.2µM,u,u,u,n,13µM
SMILES,Rab9 prom act,ELG1 genotoxic,FLuc counter,NPC1 prom act,Luc counter,SMN2 splice up
C=CCOc1ccc(C2NC(=S)NC3=C2CCc2ccccc23)cc1 (stereo not drawn),n,n,6µM,n,x,x
COc1ccc(/C=N/Nc2nc(N)cc(Cl)n2)cc1OC,n,n,16.9µM,n,n,n
COc1cccc(Nc2ccc(Nc3cccc(OC)c3)nn2)c1,n,n,19µM,n,n,n
O=S(=O)(N/N=C1\CC(c2ccccc2)Oc2ccccc21)c1ccccc1 (stereo not drawn),n,n,n,n,n,n
COc1ccc(SC[C@H](CC(C)C)N2CCN(CCc3ccccc3)CCC2=O)cc1,n,n,19µM,n,x,x
COc1ccc(Cn2c(=O)sc3ccccc32)cc1,n,n,n,n,n,u
O=C(Cn1cnc2ccccc2c1=O)c1ccc2c(c1)OCCO2,1.3µM,u,6µM,2µM,n,11µM
Oc1c(Cl)cc(Cl)cc1C=Nc1ccc2c(c1)OCCO2,n,n,26.9µM,n,n,x
O=C(OCC(=O)c1cccs1)c1cccc(C(=O)OCC(=O)c2cccs2)n1,n,n,12µM,n,n,n
CCCc1cc(=O)[nH]c(Nc2cc(Cl)ccc2OC)n1,x,x,n,x,x,n
N#C/C(=C/c1cccs1)c1nc2ccccc2[nH]1,2.8µM,u,u,u,n,u
COc1ccc(-c2cc3ccccc3c(=O)o2)cc1,x,x,x,x,n,12.6µM
O=C(O)CCCSc1ccccc1,x,x,x,x,n[7.66 µM],n[9.22 µM]
CN=c1scc(C)n1/N=C/c1ccc(O)cc1,2.2µM,3.2µM,3µM,3.2µM,n,u
CCc1c(C(=O)Nc2ccc(OC)cc2)[nH]c(C)c1C(C)=O,n,n,u,n,n,22µM
O=C(c1ccc([N+](=O)[O-])o1)N1CCc2ccccc21,n,n,n,n,x,x
CCC(C)n1c(=O)c2sccc2n2c(CCCC(=O)Nc3ccc(F)cc3)nnc12 (stereo not drawn),x,x,n,x,x,x
O=C(Nc1ccc(CN2CCCCC2)cc1)Nc1ccccc1Cl,n,n,17µM,n,n,u
S[C@@H]1CCCN(Cc2ccccc2)C1,x,x,x,x,n[7.66 µM],n[9.22 µM]
O=C(Cn1nc2c(cc1=O)CCCC2)Nc1ccccc1C(F)(F)F,x,x,n,x,x,x
CN(C)c1ccc(CNC(=O)C2CCCN(S(=O)(=O)c3ccc4c(ccn4C)c3)C2)cc1 (stereo not drawn),x,x,n,x,x,x
CCc1ccc(-c2csc(NC(=O)Oc3ccccc3)n2)cc1,u,u,6µM,u,x,x
O=c1cc(-c2ccc(O)c(O)c2)oc2ccc3ccccc3c12,n,1.46µM,2.39µM,u,x,x
CCCN1Cc2cccc(C(=O)Nc3ccc(CC)cc3)c2C1=O,n,n,2.69µM,n,n,n
C=CCn1c(C)cc(C(=O)CN2C(=O)NC3(CCCc4ccccc43)C2=O)c1C (stereo not drawn),n,n,19µM,n,n,n
SMILES,Rab9 prom act,ELG1 genotoxic,FLuc counter,NPC1 prom act,Luc counter,SMN2 splice up
COc1ccc(-c2nc3cc([N+](=O)[O-])ccc3o2)cc1,1.6µM,u,0.48µM,2.5µM,x,x
Cc1c(C(=O)N2CCc3ccccc32)oc2c1C(=O)CC(C)(C)C2,u,3.26µM,8.49µM,n,n,12.6µM
O=C(N/N=C/c1ccc(O)cc1)c1csc2c1CCCC2,n,n,13µM,n,n,n
COc1ccc2nc(Nc3sc4c(c3C(N)=O)CCCC4)sc2c1,n,n,11µM,n,n,n
COc1cccc(-c2ccc(-c3noc(-c4ccccc4Br)n3)c(OC)n2)c1,x,x,u,x,x,n
O=C(Nc1ccn(Cc2ccc(Cl)cc2)n1)c1ccc2c(c1)OCO2,x,x,21µM,x,n,n
O=C(CSc1nnc(NC(=O)c2ccco2)s1)NC1CCCC1,n,n,n,n,n,n
COc1ccc(/C=N/N=C2/NC(=O)C(CC(=O)O)S2)cc1OCc1ccccc1Cl (stereo not drawn),n,n,n,n,n,n
CCOC(=S)SCc1cn2ccc(C)cc2n1,n,n,24µM,n,n,n
Brc1ccccc1-n1nnc(-c2ccnc3ccccc23)n1,n,n,16.9µM,n,x,x
CCCCC/C=C\C\C=C/C=C/C=C/[C@@H](SC[C@H](NC(=O)CC[C@H](N)C(=O)O)C(=O)NCC(=O)O)[C@@H](O)CCCC(=O)O,x,x,x,x,x,n
O=C(N/N=C\c1cccc([N+](=O)[O-])c1O)C1COc2ccccc2O1 (stereo not drawn),n,n,19µM,n,n,n

# Screening data as filed in PubChem BioAssay.
